According to PubChem BioAssay:
Calls of active or inactive are those of the source.

Experiments:
[1] = E. coli DRC41 culture turbidity changes, primary screen, E. coli filamentation inducer project, strain DRC41, OD650, 48 h (AID 1152);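 further: E. coli MC1000 strain DRC41 lacking acrAB efflux pump and sulA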; conditions: E. coli DRC41 (acrAB sulA), higher = more signal, called active from +8 up or from −8 down
[2] = small-molecule binders of probe aLefty1, primary screen, biochemical, small-molecule microarray, 635/667 nm fluorescence (AID 1153); conditions: higher = more signal;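 further: score merges spot fluorescence with signal-to-noise ratio from the scanned slide images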
[3] = PSAC antagonists in infected red cells, primary screen, cell-based, P. falciparum Indochina, OD700, 1 h (AID 1154); conditions: P. falciparum Indochina infected RBC osmotic lysis, higher = more signal, called active from +8 up or from −8 down
[4] = PSAC antagonists in infected red cells, primary screen, cell-based, P. falciparum Indochina, OD700, 2 h (AID 1155);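 further: lysis reports solute entry through the parasite surface anion channel PSAC; channel blockers reduce lysis of infected cells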; conditions: P. falciparum Indochina infected erythrocytes, osmotic lysis OD700; higher = more signal, called active from +8 up or from −8 down
[5] = osmotic lysis modulators in infected erythrocytes, primary screen, PSAC antagonist project, cell-based, P. falciparum Indochina, OD700, 3 h (AID 1156); conditions: higher = more signal, called active from +8 up or from −8 down
[6] = PSAC antagonists in infected red cells, primary screen, cell-based, P. falciparum Indochina, OD700, 18 h (AID 1157); conditions: P. falciparum Indochina infected erythrocytes, osmotic lysis OD700, 18 h; higher = more signal, called active from +8 up or from −8 down
[7] = modulators of S6 phosphorylation in cells, primary screen, cell-based, A549, cytoblot, luminescence, serum-stimulated (AID 1158); conditions: A549 phospho-S6 cytoblot, 5 h, higher = more signal;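 further: serum-stimulated A549 lung adenocarcinoma cells; signal is phosphorylated S6 detected by cytoblot immunostaining with HRP secondary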
[8] = molecular target: NADPH oxidase 2 (Homo sapiens) (UniProt P04839); assay: NOX2-dependent H2O2 signal modulators, primary screen, NOX inhibitor project, cell-based, HEK293-NOX2, PMA-stimulated, Amplex Red fluorescence (AID 1159); conditions: 45 min, higher = more signal, called active from +8 up or from −8 down; further: test concentration not given here
[9] = molecular target: NADPH oxidase 4 (Homo sapiens) (UniProt Q9NPH5); assay: NOX4-dependent H2O2 signal modulators, primary screen, NOX inhibitor project, cell-based, HEK293-NOX4, tetracycline-induced, Amplex Red fluorescence (AID 1160); conditions: 45 min, higher = more signal, called active from +8 up or from −8 down
[10] = molecular target: NADPH oxidase 5 (Homo sapiens) (UniProt Q96PH1); assay: NOX5-dependent H2O2 signal modulators, primary screen, NOX inhibitor project, cell-based, HEK293-NOX5, Amplex Red fluorescence (AID 1161); conditions: HEK293-NOX5, ionomycin, 45 min, higher = more signal
NADPH oxidase 5 (Homo sapiens), sequence (Q96PH1 whole entry, looked up): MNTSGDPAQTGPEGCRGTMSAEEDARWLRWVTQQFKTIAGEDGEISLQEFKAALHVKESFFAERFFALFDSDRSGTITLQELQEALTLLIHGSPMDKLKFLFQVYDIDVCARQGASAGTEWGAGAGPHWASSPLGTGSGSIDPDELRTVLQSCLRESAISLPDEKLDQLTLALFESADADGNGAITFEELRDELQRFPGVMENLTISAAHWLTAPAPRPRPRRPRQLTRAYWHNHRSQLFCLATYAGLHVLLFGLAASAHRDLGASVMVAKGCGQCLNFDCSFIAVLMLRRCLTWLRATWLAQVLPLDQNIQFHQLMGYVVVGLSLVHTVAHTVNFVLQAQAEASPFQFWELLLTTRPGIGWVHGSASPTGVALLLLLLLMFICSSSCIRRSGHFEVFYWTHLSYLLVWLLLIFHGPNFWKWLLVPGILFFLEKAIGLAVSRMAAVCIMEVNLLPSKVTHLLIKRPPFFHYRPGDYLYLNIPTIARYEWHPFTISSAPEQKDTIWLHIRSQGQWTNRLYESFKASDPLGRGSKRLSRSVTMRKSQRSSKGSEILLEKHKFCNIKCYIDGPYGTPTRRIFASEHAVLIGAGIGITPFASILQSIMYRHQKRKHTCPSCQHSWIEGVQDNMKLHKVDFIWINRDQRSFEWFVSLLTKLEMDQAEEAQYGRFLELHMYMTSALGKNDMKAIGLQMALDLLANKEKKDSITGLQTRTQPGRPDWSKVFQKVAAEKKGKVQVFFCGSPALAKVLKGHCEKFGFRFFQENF

NADPH oxidase 2 (Homo sapiens), sequence (P04839 whole entry, looked up): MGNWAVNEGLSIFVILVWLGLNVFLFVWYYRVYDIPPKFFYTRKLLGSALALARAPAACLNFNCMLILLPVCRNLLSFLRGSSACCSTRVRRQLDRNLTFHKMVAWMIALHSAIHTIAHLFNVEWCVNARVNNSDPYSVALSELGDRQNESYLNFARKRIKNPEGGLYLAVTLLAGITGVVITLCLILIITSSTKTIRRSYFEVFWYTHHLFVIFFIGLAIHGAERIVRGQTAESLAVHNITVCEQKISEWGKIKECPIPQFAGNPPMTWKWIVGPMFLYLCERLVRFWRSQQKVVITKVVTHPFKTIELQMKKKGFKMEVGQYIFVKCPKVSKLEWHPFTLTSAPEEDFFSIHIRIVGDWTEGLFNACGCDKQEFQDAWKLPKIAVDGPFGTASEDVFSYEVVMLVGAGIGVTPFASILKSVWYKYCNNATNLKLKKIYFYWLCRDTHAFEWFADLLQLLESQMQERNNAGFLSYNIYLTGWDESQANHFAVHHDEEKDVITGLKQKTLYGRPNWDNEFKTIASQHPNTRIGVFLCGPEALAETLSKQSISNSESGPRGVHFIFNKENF
NADPH oxidase 4 (Homo sapiens), sequence (Q9NPH5 whole entry, looked up): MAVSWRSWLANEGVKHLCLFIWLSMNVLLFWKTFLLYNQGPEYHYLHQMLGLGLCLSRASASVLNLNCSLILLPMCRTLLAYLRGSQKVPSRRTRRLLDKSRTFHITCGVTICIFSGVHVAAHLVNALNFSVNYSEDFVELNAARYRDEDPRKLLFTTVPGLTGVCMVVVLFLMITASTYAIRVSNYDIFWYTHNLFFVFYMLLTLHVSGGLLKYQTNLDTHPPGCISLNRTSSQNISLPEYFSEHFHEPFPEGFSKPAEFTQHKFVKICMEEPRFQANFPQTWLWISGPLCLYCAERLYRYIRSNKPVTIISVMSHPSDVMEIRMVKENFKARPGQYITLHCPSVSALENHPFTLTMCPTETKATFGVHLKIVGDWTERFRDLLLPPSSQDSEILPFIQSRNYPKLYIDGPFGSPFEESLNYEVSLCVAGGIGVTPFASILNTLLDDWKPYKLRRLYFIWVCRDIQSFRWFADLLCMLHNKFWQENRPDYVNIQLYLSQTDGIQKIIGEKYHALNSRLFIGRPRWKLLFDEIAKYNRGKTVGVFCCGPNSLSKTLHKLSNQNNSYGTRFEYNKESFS

Row | Compound | z-score [1] | composite z-score [2] | z-score [3] | z-score [4] | z-score [5] | z-score [6] | z-score [7] | z-score [8] | z-score [9] | z-score [10]
1 | [N-]=[N+]=NCc1ccccc1C[C@@]1(C(N)=O)N=C(c2ccc(OCCCO)cc2)O[C@@H]1c1ccccc1N=[N+]=[N-] | -1.04 (inactive) | 0.045 | 32.4 (active) | 31.4 (active) | 1.81 (inactive) | 2.31 (inactive) | -0.441 | 0.0502 (inactive) | -0.393 (inactive) | -1.89
2 | CC(C)C[C@@H]1NC(=O)[C@@H]2C[C@H](C(=O)NCCCCCCNC(=O)CS)[C@H](c3ccc(O)cc3)N2C1=O | 0.81 (inactive) | 0.197 | 4.25 (inactive) | -0.506 (inactive) | 0.75 (inactive) | -1.54 (inactive) | 0.0377 | 0.569 (inactive) | 0.943 (inactive) | -0.706
3 | C=C(COC)C(=O)CC[C@@H](OC(=O)c1ccccc1-c1ccccc1C(=O)O)c1ccccc1OCCO | -0.564 (inactive) | -0.103 | 5.01 (inactive) | 0.281 (inactive) | 1.03 (inactive) | -0.209 (inactive) | -0.813 | 0.26 (inactive) | -0.182 (inactive) | -0.933
4 | CC(C)N1CC=CC23O[C@@H]4/C=C\CCCOC(=O)C4[C@H]2C(=O)N(C(C)CO)[C@@H]3C1=O (stereo not given in full) | 2.12 (inactive) | -0.195 | 1.2 (inactive) | 0.0831 (inactive) | 1.07 (inactive) | 0.429 (inactive) | 0.979 | 0.667 (inactive) | 0.142 (inactive) | 0.883
5 | CC(C)C[C@@H]1NC(=O)[C@H]2C[C@@H](C(=O)O)[C@@H](c3cccc(OCCO)c3)N2C1=O | 0.441 (inactive) | 0.0794 | 6.12 (inactive) | 1.34 (inactive) | -2.36 (inactive) | 0.595 (inactive) | 0.793 | -0.911 (inactive) | -0.69 (inactive) | -0.0644
6 | CCOC(=O)C1=CC[C@@H](c2ccccc2)N(S(=O)(=O)c2ccc(C)cc2)[C@@H]1C#N | 0.49 (inactive) | 0.082 | 4.46 (inactive) | 0.804 (inactive) | 0.0758 (inactive) | 1 (inactive) | -0.268 | 0.224 (inactive) | -0.615 (inactive) | -0.14
7 | C=C(C(=O)CC[C@H](OC(=O)c1ccccc1-c1ccccc1C(=O)O)c1ccc(OCCO)cc1)C(C)C | -0.0716 (inactive) | 0.235 | 11.6 (active) | 1.77 (inactive) | 2.09 (inactive) | 0.92 (inactive) | -0.154 | 0.357 (inactive) | -0.446 (inactive) | -2.12
8 | CC1CC/C=C\[C@H]2OC34C=CCN(C(C)C)C(=O)[C@H]3N(C(C)CO)C(=O)[C@@H]4C2C(=O)O1 (stereo not given in full) | 1.9 (inactive) | 0.0043 | 1.07 (inactive) | 0.217 (inactive) | 1.06 (inactive) | 0.184 (inactive) | 1.65 | 0.273 (inactive) | -0.381 (inactive) | 1.45
9 | CCN1C(=O)C2CC(=O)C3C(CN(S(=O)(=O)c4ccc(C)cc4)C3c3ccc(C)cc3)C2C1=O (stereo not given) | 0.344 (inactive) | -0.0967 | 1.04 (inactive) | 0.804 (inactive) | 0.135 (inactive) | 0.609 (inactive) | -0.0511 | -0.374 (inactive) | -0.0929 (inactive) | -0.525
10 | COc1ccc([Si](C)(C)[C@H]2[C@H](CC(=O)N3CCC[C@H]3CO)O[C@@]3(C(=O)N(C)c4ccccc43)[C@@H]2C)cc1 | -0.716 (inactive) | -0.0143 | 0.577 (inactive) | 0.225 (inactive) | -0.0347 (inactive) | 0.423 (inactive) | -0.0454 | 1.4 (inactive) | 1.46 (inactive) | 1.86
11 | O=C1OCC=C[C@H]2OC34C=CCN(Cn5nnc6ccccc65)C(=O)[C@H]3N(CCO)C(=O)[C@@H]4[C@@H]12 (stereo not given in full) | -0.683 (inactive) | -0.101 | 0.813 (inactive) | 0.531 (inactive) | 0.268 (inactive) | 0.55 (inactive) | -0.376 | 1.17 (inactive) | 0.99 (inactive) | 1.38
12 | C=C(/C=C\CNS(=O)(=O)c1ccc(C)cc1)[C@H](O)[C@H]1CCCN1S(=O)(=O)c1ccccc1[N+](=O)[O-] | -0.473 (inactive) | -0.0366 | 12.1 (active) | 2.16 (inactive) | 1.03 (inactive) | 0.77 (inactive) | -0.208 | -0.264 (inactive) | -2.04 (inactive) | -1.77
13 | O=C(N1CCOCC1)[C@]1(CCS(=O)(=O)c2ccccc2)N=C(c2ccc(OCCCO)cc2)O[C@@H]1c1ccccc1 | 0.427 (inactive) | 0.441 | 27.2 (active) | 20 (active) | 3.43 (inactive) | 2.61 (inactive) | 0.0315 | 0.348 (inactive) | 1.72 (inactive) | 1.16
14 | CC(C)(C)OC(=O)CC[C@@]1(C(=O)N2CCOCC2)N=C(c2ccc(OCCCO)cc2)O[C@@H]1c1ccccc1CN=[N+]=[N-] | 0.409 (inactive) | 0.85 | 27 (active) | 14.9 (active) | -0.762 (inactive) | 1.11 (inactive) | -0.449 | 0.825 (inactive) | 2.1 (inactive) | 2.05
15 | C=C(CCCC)/C(=C/C[C@@H](OC(C)=O)c1ccc(OCCO)cc1)c1cc(C(=O)OC)ccc1OC | -0.195 (inactive) | -0.0518 | 23.7 (active) | 6.34 (inactive) | 1.86 (inactive) | 1.19 (inactive) | -0.265 | -0.958 (inactive) | -1.43 (inactive) | -1.98
16 | C#CCN(C(=O)OC(C)(C)C)[C@H](CO)c1ccccc1 | -1.15 (inactive) | -0.0536 | 1.57 (inactive) | -0.0352 (inactive) | -0.195 (inactive) | 0.133 (inactive) | 0.137 | 0.441 (inactive) | 0.469 (inactive) | 0.745
17 | CC1C2C(CCCO)=CC(C3C(=O)N(C(N)=O)C(=O)C23)N1Cc1cccc(OC(F)(F)F)c1 (stereo not given) | -0.114 (inactive) | 0.0982 | 0.376 (inactive) | 0.0112 (inactive) | -0.308 (inactive) | 0.0624 (inactive) | -0.207 | 0.217 (inactive) | 0.509 (inactive) | 0.107
18 | O=C(CS)NCCCCCCNC(=O)[C@H]1C[C@H]2C(=O)NCC(=O)N2[C@H]1c1cccc(OCCO)c1 | 0.838 (inactive) | 0.0797 | 2.16 (inactive) | -0.151 (inactive) | -1.92 (inactive) | -1.36 (inactive) | 0.21 | 2.14 (inactive) | 1.22 (inactive) | 0.769
19 | O=C1OC[C@@H](c2ccccc2)n2cc(/C=C/c3ccccc3)cc21 | 0.989 (inactive) | -0.0868 | 16.3 (active) | 0.408 (inactive) | 2.6 (inactive) | -1.8 (inactive) | 0.693 | 0.0419 (inactive) | 0.618 (inactive) | -0.408
20 | COC(=O)C(CC#Cc1ccc2c(c1)[C@]1(C(=O)N2)[C@H](C(=O)N2CCN(c3ncccn3)CC2)[C@H]2C(=O)O[C@H](c3ccccc3)[C@H](c3ccccc3)N2[C@@H]1c1ccc(O)cc1)C(=O)OC | -0.442 (inactive) | 1.93 | 1.85 (inactive) | 0.89 (inactive) | 0.804 (inactive) | 0.0729 (inactive) | -0.339 | 1.52 (inactive) | -0.566 (inactive) | 0.665
21 | OCCCc1cc[n+](Cc2cc3c(cc2Br)OCO3)cc1 | 0.855 (inactive) | 0.0191 | -0.103 (inactive) | 0.0608 (inactive) | -0.895 (inactive) | -0.237 (inactive) | -0.132 | -0.0452 (inactive) | 0.27 (inactive) | -0.112
22 | C=CCNC(=O)[C@H]1[C@@H]2C(=O)O[C@@H](c3ccccc3)[C@@H](c3ccccc3)N2[C@@H](c2ccc(O)cc2)[C@]12C(=O)Nc1ccccc12 | 1.58 (inactive) | -0.191 | 2.59 (inactive) | 0.301 (inactive) | -0.458 (inactive) | 0.393 (inactive) | 0.288 | 0.0548 (inactive) | -0.789 (inactive) | 1.04
23 | COc1cc(Cc2cc3c(c(-c4ccccc4)n2)[Si](C(C)C)(C(C)C)OC3)cc(OC)c1OC | 0.752 (inactive) | 0.0299 | 1.62 (inactive) | 0.702 (inactive) | 0.84 (inactive) | 0.332 (inactive) | 0.159 | 1.04 (inactive) | 0.424 (inactive) | 0.0407
24 | O=C1c2ccccc2[C@@]2(Cc3ccccc3N(CC(F)(F)F)C2=O)[C@H](c2ccc(CO)cc2)N1Cc1ccccc1 | -0.98 (inactive) | -0.0626 | -0.0567 (inactive) | -0.992 (inactive) | 0.11 (inactive) | -1.93 (inactive) | 2.33 | -2.06 (inactive) | -2.39 (inactive) | -2.36
25 | COCCOC(=O)N1C(=O)[C@@]2(c3cc(C#CCC(C(=O)OC)C(=O)OC)ccc31)[C@H](C(N)=O)[C@H]1C(=O)O[C@H](c3ccccc3)[C@H](c3ccccc3)N1[C@@H]2c1ccccc1OCCO | 1.08 (inactive) | -0.189 | 8.08 (active) | 2.37 (inactive) | 2.67 (inactive) | 1.05 (inactive) | 4.47 | 1.02 (inactive) | 0.826 (inactive) | -1.13
26 | CO[C@H]1O[C@H](CO)[C@@H](OC(=O)Nc2cccc(F)c2)[C@H](OC(=O)Nc2ccc3c(c2)OCO3)[C@@H]1OC(=O)Nc1ccc2c(c1)OCO2 | -0.727 (inactive) | 0.37 | 12 (active) | 2.05 (inactive) | 1.16 (inactive) | 1.18 (inactive) | 0.296 | -3.87 (inactive) | -1.07 (inactive) | -1.81
